Several values for one entry are separate records, joined by “and”; a condition that tells them apart may be missing. Equal values may be shown once. In all, about 5,500 compounds went through this assay and about 2,000 (36%) were called active. Another 18% or so got no clear call; they are omitted. Rule as the data show it: active = normalized growth mostly below about 0.91 (no sharp cut-off); inconclusive = no clear call, values can overlap the other calls; inactive = mostly above about 0.92. Some of the results follow.
Experiment: chemical genetic growth profiling, strain panel (AID 1159580);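 also: tested at 20 µM; growth read once vehicle control cultures reached saturation at 30 °C; 1 = growth at the plate median or of vehicle wells; lower values mean less growth of the strain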
Settings: S. cerevisiae deletion strains, growth OD

Measured: normalized growth

COc1ccc(CCC(=O)c2c(O)cc(O[C@@H]3O[C@H](CO)C(O)[C@H](O)C3O[C@@H]3O[C@@H](C)[C@H](O)[C@@H](O)[C@H]3O)cc2O)cc1O (some centres not stated)
inactive: locus YAL013W, strain DEP1, hits give low values 1 | locus YAL021C, strain ccr4, hits give low values 0.994 | locus YAL026C, strain drs2, hits give low values 1.04 | locus YAL030W, strain snc1, hits give low values 1.01 | locus YBL061C, strain skt5, hits give low values 1.02 | locus YBR009C, strain hhf1, hits give low values 1.02 | locus YBR021W, strain FUR4, hits give low values 0.997 | locus YBR023C, strain chs3, hits give low values 1.02 | locus YBR171W, strain sec66, hits give low values 1.04 | locus YBR229C, strain ROT2, hits give low values 0.998 | locus YBR231C, strain swc5, hits give low values 1.03 | locus YBR279W, strain paf1, hits give low values 1.02 | locus YCL011C, strain gbp2, hits give low values 1.02 | locus YCL016C, strain dcc1, hits give low values 1.01 | locus YCL029C, strain bik1, hits give low values 0.972 | locus YCL061C, strain MRC1, hits give low values 1.02 | locus YCL069W, strain vba3, hits give low values 1.02 | locus YCR088W, strain abp1, hits give low values 1.02 | locus YDL005C, strain med2, hits give low values 1.03 | locus YDL035C, strain GPR1, hits give low values 0.999 | locus YDL040C, strain nat1, hits give low values 0.998 | locus YDL074C, strain BRE1, hits give low values 0.966 | locus YDL101C, strain DUN1, hits give low values 0.995 | locus YDL134C, strain PPH21, hits give low values 0.997 | locus YDL185W, strain tfp1, hits give low values 0.955 | locus YDL192W, strain arf1, hits give low values 0.976 | locus YDR001C, strain nth1, hits give low values 1.01 | locus YDR069C, strain doa4, hits give low values 1.04 | locus YDR101C, strain arx1, hits give low values 0.987 | locus YDR137W, strain rgp1, hits give low values 1.04 | locus YDR150W, strain NUM1, hits give low values 1.01 | locus YDR159W, strain sac3, hits give low values 1.1 | locus YDR162C, strain NBP2, hits give low values 0.99 | locus YDR195W, strain ref2 0.986 | locus YDR297W, strain sur2, hits give low values 1.02 | locus YDR318W, strain mcm21, hits give low values 0.978 | locus YDR334W, strain swr1, hits give low values 1.03 | locus YDR335W, strain msn5, hits give low values 1.01 | locus YDR388W, hits give low values 0.995 | locus YDR392W, strain spt3, hits give low values 1.02 | locus YDR502C, strain sam2, hits give low values 1 | locus YEL003W, strain gim4, hits give low values 1.02 | locus YEL037C, strain rad23, hits give low values 1.01 | locus YEL061C, strain CIN8 (second series), hits give low values 1.01 | locus YEL061C, strain CIN8, hits give low values 0.999 | locus YER015W, strain faa2, hits give low values 1.01 | locus YER016W, strain bim1, hits give low values 1.03 | locus YER110C, hits give low values 0.983 | locus YER111C, strain swi4, hits give low values 1.01 | locus YER155C, strain BEM2 (second series), hits give low values 1.03 | locus YER155C, strain BEM2, hits give low values 0.992 | locus YER167W, strain BCK2, hits give low values 0.994 | locus YFR010W, strain ubp6, hits give low values 1.02 | locus YGL078C, strain dbp3, hits give low values 0.994 | locus YGL086W, strain mad1, hits give low values 0.999 | locus YGL167C, strain pmr1, hits give low values 1.03 | locus YGL173C, strain kem1, hits give low values 1.03 | locus YGL227W, strain vid30, hits give low values 1.02 | locus YGL240W, strain doc1, hits give low values 1.05 | locus YGL248W, strain PDE1, hits give low values 1 | locus YGL253W, strain hxk2, hits give low values 1.02 | locus YGR078C, strain PAC10, hits give low values 1.01 | locus YGR135W, strain pre9, hits give low values 1 | locus YGR229C, strain SMI1, hits give low values 1.01 | locus YGR252W, strain gcn5, hits give low values 1.07 | locus YHR013C, strain ard1, hits give low values 1 | locus YHR027C, strain rpn1, hits give low values 1.02 | locus YHR030C, strain SLT2, hits give low values 1 and 0.973 | locus YHR079C, strain IRE1 (second series), hits give low values 0.98 | locus YHR079C, strain IRE1, hits give low values 0.961 | locus YHR094C, strain hxt1, hits give low values 0.966 | locus YHR129C, strain ARP1, hits give low values 0.998 | locus YHR142W, strain chs7, hits give low values 1.01 | locus YHR200W, strain rpn10, hits give low values 0.975 | locus YIL066C, strain RNR3, hits give low values 0.994 | locus YIL073C, strain SPO22, hits give low values 0.941 | locus YIL125W, strain kgd1, hits give low values 0.981 | locus YIR030C, strain dcg1, hits give low values 0.988 | locus YJL092W, strain hpr5, hits give low values 1.01 | locus YJL095W, strain BCK1 (second series), hits give low values 1.01 | locus YJL095W, strain BCK1, hits give low values 0.969 and 0.981 | locus YJL115W, strain asf1, hits give low values 1.02 | locus YJL129C, strain trk1, hits give low values 1.03 | locus YJL134W, strain LCB3, hits give low values 0.999 | locus YJL154C, strain vps35, hits give low values 1.01 | locus YJL164C, strain tpk1, hits give low values 0.995 | locus YJL166W, strain qcr8, hits give low values 1.02 | locus YJL168C, strain set2, hits give low values 0.978 | locus YJL187C, strain SWE1 (second series), hits give low values 0.984 | locus YJL187C, strain SWE1, hits give low values 1.04 | locus YJR043C, strain POL32, hits give low values 0.963 | locus YJR066W, strain TOR1, hits give low values 0.896
